Sampled rows, rich in hits. Any-hit rate of the full collection: about 9.5%.
SARS PLpro yeast – qHTS of Yeast-based Assay for SARS-CoV PLP. 0.19% of 330,000 active. AID 485353, 2010. S. cerevisiae expressing SARS-CoV PLpro, growth rescue. Potency, µM (doses to about 32.9 µM), for the others: at the highest dose activity, positive = growth rescue, most hits filed as activators; also: 0% is about no effect; nearly all actives have a fitted effect of over 55% in size
RE007 growth inh – qHTS Assay for Inhibitors of the HIV-1 protein Vpr; S. pombe RE007 Vpr strain, BacTiter-Glo ATP luminescence, 24 h; 0.21% of 360,000 active; Potency, µM (top dose mostly 92.2 µM), inactives show top-dose activity change, negative = less growth, most hits filed as inhibitors; active = well fitted falling curve with a large enough effect; inconclusive = small, poorly fitted or top-dose-only effect; inactive = no such curve, though single readings can be large or run the other way; also: % is scaled to controls: 0 for no effect and ±100 for the full control effect; nearly all actives have a fitted effect of over 50% in size
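Fission yeast RE007 carrying one integrated HIV-1 vpr copy, seeded at OD 0.01 in PMG+AL medium with 23 nL pinned compound. Grown 24 h at 30 degrees; viability read by BacTiter-Glo luminescence after 5 min.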
Pf growth 96h – Primary qHTS for delayed death inhibitors of the malarial parasite plastid, 96 hour incubation. P. falciparum luciferase reporter growth, 96 h. Potency, µM (top dose mostly 28.7 µM), for the others: top-dose activity change, negative = inhibition, hits mostly inhibitors. 6.9% of 320,000 active; active = well fitted inhibition curve with a large enough effect; inconclusive = small, poorly fitted or top-dose-only effect, or another doubt; inactive = no such curve, though single readings can be large or run the other way; also: % is scaled to controls: 0 for no effect and ±100 for the full control effect
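Luminescence readout: decreased luciferase signal marks inhibited growth of reporter-expressing P. falciparum in infected red cells (2% hematocrit, 0.05% parasitemia final), exposed to compound two generations (96 h, 37 C, 5% CO2).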
NS1 function inh – qHTS Assay for Inhibitors of Influenza NS1 Protein Function; Potency, µM (titrated, usually from 46.1 µM), inactives show at the highest dose activity, positive = more growth; 0.4% of 270,000 active; AID 2326, 2010; also: actives are rising curves; nearly all actives have a fitted effect of over 50% in size
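Read-out: OD600 growth recovery of NS1-expressing budding yeast. Cells grown overnight at 30C in -URA glucose medium, washed, resuspended and diluted 1:100 in 2% galactose assay medium, pH 6.0. Same strain lacking NS1 served as positive control.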
Pf growth 48h – Primary qHTS for delayed death inhibitors of the malarial parasite plastid, 48 hour incubation. P. falciparum luciferase growth in erythrocytes, 48 h. Potency, µM (series often up to 28.7 µM), inactives show at the top dose activity change, negative = inhibition, most hits filed as inhibitors. 5.9% of 310,000 active; active = well fitted inhibition curve with a large enough effect; inconclusive = small, poorly fitted or top-dose-only effect, or another doubt; inactive = no such curve, though single readings can be large or run the other way; also: % is scaled to controls: 0 for no effect and ±100 for the full control effect
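Read-out is firefly luciferase luminescence from an integrated reporter in P. falciparum, so falling signal marks reduced parasite growth. Infected erythrocytes were at 2% hematocrit and 0.1% parasitemia (final) in Albumax-supplemented RPMI 1640.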
* marks the source's active call; other numbers are inactive results; ? = inconclusive; · = not tested or not shown; [ ] = remark or other dose. Unless noted, calls follow the shape of the full dose curve. Potency is read from the fitted curve at half-maximal effect.

SMILES | SARS PLpro yeast | RE007 growth inh | Pf growth 96h | NS1 function inh | Pf growth 48h
Cc1c(OC(C)C(=O)N2C[C@H]3C[C@@H](C2)c2cccc(=O)n2C3)ccc2c3c(c(=O)oc12)CCC3 (stereo partly specified) | -15.2% | -1.6% | 10.4µM* | -9.7% | -19.3%
COc1ccc(OC)c(NC(=O)CCc2c[nH]c3ccccc23)c1 | -8.2% | 4.2% | 12.6% | · | 4.2%
Cc1nc2ccc(NC(=O)c3cccs3)cc2c(=O)n1Cc1ccc(Cl)cc1 | -14.0% | -7.3% | 3.29µM* | 0.7% | ?
O=C(O)c1ccccc1C(=O)Nc1ccc(Br)c2cccnc12 | 0.0% | -18.1% | ? | ? | 14.6%
CCC1CC(C(=O)Nc2ccccc2)C(=O)O1 (stereo unspecified) | · | 19.8% | · | · | ·
N/C(=N\O)c1ccc(Cl)cc1Cl | 1.0% | 12.6% | 0.0% | 1.6% | 36.2%
CCC(C(=O)OC(C)C(=O)Nc1ccc(Cl)cn1)c1ccccc1 (stereo unspecified) | -1.7% | 18.4% | 15.1% | -11.2% | 0.9%
c1ccc(-c2ncc(CN3CCN(c4ccccn4)CC3)[nH]2)cc1 | 0.0% | 3.1% | 12.1% | -3.2% | -11.8%
CCOc1ccc(C2CC(c3c(O)n(C)c(=O)n(C)c3=O)=NN2)cc1 (stereo unspecified) | 0.8% | -4.4% | 14.7µM* | 12.9% | ?
CCN(CC)S(=O)(=O)c1ccc(-c2nnc(SCc3nnc(-c4ccccc4)o3)o2)cc1 | -4.2% | 3.1% | 3.7µM* | 1.4% | -0.2%
Cc1ccc(N(Cc2ccc(C(=O)NCCSc3ccccn3)cc2)S(C)(=O)=O)cc1C | -11.9% | · | 0.738µM* | 2.6% | ?
CC(=O)N1CCN(S(=O)(=O)c2cccc(C(=O)Nc3cc(C(F)(F)F)ccc3N3CCOCC3)c2)CC1 | 17.2% | -13.8% | ? | -20.7% | ?
COc1ccc(Cl)cc1N1Cc2ccccc2C1 | 0.7% | 98.4% | · | 11.7% | 13.1µM*
COc1cccc(-c2sc3ccc(OC)cc3c2-c2cc(F)cc(OC)c2)c1 | -1.2% | -10.3% | 2.94µM* | · | ?
O=C(COc1ccc(S(=O)(=O)N2CCc3ccccc32)cc1Cl)NCc1ccccn1 | 1.1% | 3.4% | · | -47.4% | ?
O=C1c2sc3nc4n(c(=O)c3c2CCC1Br)CCCCC4 (stereo unspecified) | -14.9% | 1.5% | 9.28µM* | -24.8% | ?
COc1cccc(-c2nn3c(-c4cc(C)[nH]n4)nnc3s2)c1 | 2.5% | -6.0% | 10.4µM* | -2.0% | ·
C=C(C)COc1ccc(-c2[nH]ncc2-c2ccc(OC)c(OC)c2)c(O)c1 | ? | -0.4% | 2.33µM* | -109.8% | 1.85µM*
CCC(NC(=O)CCc1c(C)c2cc3c(-c4ccccc4)coc3cc2oc1=O)C(=O)O (stereo unspecified) | 0.4% | 1.3% | 3.1% | ? | 11.0%
CCCNC(=O)C1(C)CCCN(Cc2c3ccccc3nn2C)C1 (stereo unspecified) | · | -13.9%[18.4 µM] | · | · | ·
Cc1cccc(C(=O)NC(Oc2ccccc2)C(Cl)(Cl)Cl)c1 (stereo unspecified) | 0.9% | -16.3% | 7.38µM* | ? | ?
COc1ccc(NC(=O)c2cc(S(=O)(=O)N3CCCCC3)c[nH]2)cc1Cl | 7.2% | -1.8% | 11.2% | -2.3% | ?
CCCCNC(=O)c1onc(CSc2ccncc2)c1C(=O)NCCCC | 3.9% | 2.5% | -28.7% | 6.5% | ?
COCCCn1c(N)c(C(=O)OCCOC)c2nc3ccccc3nc21 | 6.1% | 21.2% | ? | 0.4% | -16.7%
O=C1CCC(C(=O)N2CCCCO2)CN1Cc1cccc(F)c1 (stereo unspecified) | -4.9% | -1.2% | ? | 6.3% | 8.1%
Oc1ccc(C2NCc3ccccc3-n3cccc32)cc1Cl (stereo unspecified) | -7.2% | -7.1% | 31.4% | -15.5% | 0.657µM*

Bioassay records as filed in PubChem BioAssay.
